# Measured values published in PubChem BioAssay.
# Activity calls are given as the source filed them.
# Key:
# [1] = system: Plasmodium falciparum Sir2 (PF13_0152, Sir2A); test: Plasmodium falciparum Sir2A binding compounds – biochemical, small-molecule microarray, 635 nm fluorescence, primary screen (AID 1098); conditions: fluorescence 635 nm, higher = more signal;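 also: score merges spot fluorescence intensity with its signal-to-noise ratio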
# [2] = probe aDKK1 binding to arrayed compounds – biochemical, biotinylated probe, 635/667 nm fluorescence, primary screen (AID 1099); conditions: small-molecule microarray, higher = more signal;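 also: score merges 667nm spot fluorescence with signal to noise across triplicate slides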
# [3] = probe aCHRDL2 binding to arrayed compounds – biochemical, biotinylated probe, 635/667 nm fluorescence, primary screen (AID 1100); conditions: small-molecule microarray, higher = more signal
# [4] = change in splice reporter luminescence, either direction, cell-based, HEK293, spliceosome inhibition project, primary screen (AID 1101); conditions: HEK293 splicing luciferase reporter, 24 h, higher = more signal, called active from +8 up or from −8 down;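 also: HEK293 cells carrying a splicing-competent luciferase reporter gene; test concentration not given here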
# [5] = target: Fibroblast growth factor 10 (Homo sapiens) (UniProt O15520); test: compounds binding fibroblast growth factor 10 – biochemical, small-molecule microarray, 635 nm fluorescence, primary screen (AID 1102); conditions: FGF10 binding, fluorescence 635 nm, higher = more signal
# Chain of Fibroblast growth factor 10 (Homo sapiens) (O15520 whole entry, looked up): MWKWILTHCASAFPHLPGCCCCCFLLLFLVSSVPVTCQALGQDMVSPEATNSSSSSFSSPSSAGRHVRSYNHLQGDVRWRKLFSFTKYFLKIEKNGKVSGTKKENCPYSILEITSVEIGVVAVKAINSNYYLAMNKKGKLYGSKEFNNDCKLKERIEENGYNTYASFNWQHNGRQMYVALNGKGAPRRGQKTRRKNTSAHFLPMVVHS
# [6] = system: glycogen synthase kinase-3 (GSK3A per assay name; protocol says GSK3B); test: compounds binding glycogen synthase kinase-3 – biochemical, small-molecule microarray, 635 nm fluorescence, GSK3A, primary screen (AID 1103); conditions: fluorescence 635 nm, higher = more signal; also: the record names both GSK3A and GSK3B
# [7] = target: Epidermal growth factor receptor (Homo sapiens) (UniProt P00533); test: compounds binding epidermal growth factor receptor – biochemical, small-molecule microarray, 635 nm fluorescence, primary screen (AID 1104); conditions: EGFR binding, higher = more signal;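 also: score merges 667 nm emission intensity with spot signal to noise over triplicate slides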
# Chain of Epidermal growth factor receptor (Homo sapiens) (P00533 whole entry, looked up): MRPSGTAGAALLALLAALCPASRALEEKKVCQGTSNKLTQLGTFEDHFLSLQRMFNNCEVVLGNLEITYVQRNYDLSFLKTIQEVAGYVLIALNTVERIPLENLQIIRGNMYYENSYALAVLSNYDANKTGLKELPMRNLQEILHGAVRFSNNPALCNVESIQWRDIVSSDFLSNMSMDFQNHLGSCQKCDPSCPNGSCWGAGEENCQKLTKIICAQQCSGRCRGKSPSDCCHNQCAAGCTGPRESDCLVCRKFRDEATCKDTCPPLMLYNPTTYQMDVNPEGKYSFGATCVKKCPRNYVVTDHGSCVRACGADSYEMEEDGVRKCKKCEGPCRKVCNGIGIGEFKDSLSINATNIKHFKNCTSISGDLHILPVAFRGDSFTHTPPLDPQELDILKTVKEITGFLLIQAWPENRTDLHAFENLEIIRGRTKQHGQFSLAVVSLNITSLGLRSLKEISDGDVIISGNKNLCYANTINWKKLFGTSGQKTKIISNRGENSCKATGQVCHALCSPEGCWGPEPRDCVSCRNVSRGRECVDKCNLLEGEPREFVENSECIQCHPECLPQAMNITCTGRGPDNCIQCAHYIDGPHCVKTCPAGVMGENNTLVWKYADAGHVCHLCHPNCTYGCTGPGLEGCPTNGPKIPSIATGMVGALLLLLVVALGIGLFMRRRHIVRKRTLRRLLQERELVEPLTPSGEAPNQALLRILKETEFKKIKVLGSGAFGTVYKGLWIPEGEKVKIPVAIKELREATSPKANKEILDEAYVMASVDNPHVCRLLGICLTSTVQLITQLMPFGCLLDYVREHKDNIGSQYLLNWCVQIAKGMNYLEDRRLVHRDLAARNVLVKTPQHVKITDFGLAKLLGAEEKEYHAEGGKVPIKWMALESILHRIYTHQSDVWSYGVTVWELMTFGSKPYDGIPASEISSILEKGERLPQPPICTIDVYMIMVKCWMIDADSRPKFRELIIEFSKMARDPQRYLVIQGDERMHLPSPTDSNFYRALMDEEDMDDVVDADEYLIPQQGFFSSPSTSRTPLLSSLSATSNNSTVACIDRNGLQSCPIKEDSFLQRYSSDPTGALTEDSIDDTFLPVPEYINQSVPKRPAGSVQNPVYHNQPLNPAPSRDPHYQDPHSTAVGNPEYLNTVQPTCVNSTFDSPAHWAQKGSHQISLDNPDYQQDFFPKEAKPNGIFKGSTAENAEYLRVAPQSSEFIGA
# [8] = target: Follistatin-related protein 3 (Homo sapiens) (UniProt O95633); test: compounds binding follistatin-related protein 3 – biochemical, small-molecule microarray, 635 nm fluorescence, primary screen (AID 1105); conditions: FSTL3 binding, higher = more signal;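 also: score merges emission near 667 nm and signal to noise per printed spot across three slides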
# Chain of Follistatin-related protein 3 (Homo sapiens) (O95633 whole entry, looked up): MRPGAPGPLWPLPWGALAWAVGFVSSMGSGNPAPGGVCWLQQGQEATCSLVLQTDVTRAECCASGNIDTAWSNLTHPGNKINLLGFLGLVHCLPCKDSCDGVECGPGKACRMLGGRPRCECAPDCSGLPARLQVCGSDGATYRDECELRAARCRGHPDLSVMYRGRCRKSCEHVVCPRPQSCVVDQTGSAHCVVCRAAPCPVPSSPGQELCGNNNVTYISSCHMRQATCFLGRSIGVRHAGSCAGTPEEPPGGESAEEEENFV
# [9] = target: Dickkopf-related protein 1 (Homo sapiens) (UniProt O94907); test: small molecules binding DKK1 protein – biochemical, small-molecule microarray, 635 nm fluorescence scan, primary screen (AID 1106); conditions: higher = more signal;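 also: score merges emission near 667 nm with signal to noise over three replicate slides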
# Chain of Dickkopf-related protein 1 (Homo sapiens) (O94907 whole entry, looked up): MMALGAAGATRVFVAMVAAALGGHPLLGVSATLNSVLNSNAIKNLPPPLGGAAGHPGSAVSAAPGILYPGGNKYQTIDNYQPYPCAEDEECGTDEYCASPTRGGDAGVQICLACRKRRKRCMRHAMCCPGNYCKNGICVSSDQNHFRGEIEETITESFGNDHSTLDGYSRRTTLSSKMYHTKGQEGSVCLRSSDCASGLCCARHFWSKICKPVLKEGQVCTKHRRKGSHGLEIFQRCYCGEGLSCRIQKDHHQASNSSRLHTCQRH
# [10] = system: Inhibin beta A chain (activin A); test: small molecules binding activin A – biochemical, small-molecule microarray, 635 nm fluorescence scan, primary screen (AID 1107); conditions: INHBA, higher = more signal;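 also: mouse activin A protein probed at 4.33 µg/mL on printed slides; score merges bound-protein fluorescence near 667 nm with spot signal-to-noise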
# [11] = system: Human papillomavirus type 1a protein E7 (residues 44-93); test: small molecules binding HPV E7 44-93 – biochemical, small-molecule microarray, residues 44-93, 635 nm fluorescence, primary screen (AID 1108); conditions: fluorescence 635 nm, higher = more signal;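 also: E7 fragment applied at 1 µg/mL in TBST for 1 h at 4 C; score combines spot fluorescence with its signal to noise ratio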
# [12] = hepatitis C replication reporter changes, two-sided – Huh7 cells, luciferase reporter, HCV replication inhibitor project, primary screen (AID 1109); conditions: Huh7 HCV replicon luciferase reporter, 48 h; higher = more signal;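 also: huh7 hepatoma cells harbouring a luciferase neomycin HCV replicon reporter; luciferase luminescence as measure of HCV replicon replication; test concentration not given here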
# [13] = target: Left-right determination factor 2 (Homo sapiens) (UniProt O00292); test: small molecules binding LEFTY2 protein – biochemical, small-molecule microarray, 635 nm fluorescence scan, primary screen (AID 1110); conditions: higher = more signal
# Chain of Left-right determination factor 2 (Homo sapiens) (O00292 whole entry, looked up): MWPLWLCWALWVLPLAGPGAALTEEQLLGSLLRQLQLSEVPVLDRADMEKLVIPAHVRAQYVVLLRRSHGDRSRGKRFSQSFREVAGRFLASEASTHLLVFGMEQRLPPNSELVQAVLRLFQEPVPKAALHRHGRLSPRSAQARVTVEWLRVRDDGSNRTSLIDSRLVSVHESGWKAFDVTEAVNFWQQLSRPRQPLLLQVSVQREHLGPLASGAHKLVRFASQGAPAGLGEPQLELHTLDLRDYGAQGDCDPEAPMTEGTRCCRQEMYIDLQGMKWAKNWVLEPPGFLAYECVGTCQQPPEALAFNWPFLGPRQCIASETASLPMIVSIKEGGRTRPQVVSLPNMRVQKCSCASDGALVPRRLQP
# [14] = target: Calmodulin-1 (Homo sapiens) (UniProt P0DP23); test: small molecules binding calmodulin-1 with EGTA – biochemical, small-molecule microarray, Cy5-labelled CALM1, profiling panel (AID 1111); conditions: Cy5-CALM1 binding fluorescence, higher = more signal;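 also: labelled calmodulin applied in Tris saline Tween buffer holding calcium plus EGTA and DTT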
# [15] = target: Calmodulin-1 (Homo sapiens) (UniProt P0DP23); test: small molecules binding Ca-loaded calmodulin-1 – biochemical, small-molecule microarray, Cy5-labelled CALM1, plus calcium, artefact control for SMM control-protein annotation, profiling panel (AID 1112); conditions: Cy5-CALM1 binding fluorescence, higher = more signal;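 also: score merges spot fluorescence with signal to noise from triplicate slides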
# [16] = probe aWnt5a binding to arrayed compounds – biochemical, biotinylated probe, 635/667 nm fluorescence, primary screen (AID 1113); conditions: small-molecule microarray, higher = more signal;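 also: score merges 667 nm fluorescence intensity with signal-to-noise per printed feature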
# [17] = probe aShh binding to arrayed compounds – biochemical, biotinylated probe, 635/667 nm fluorescence, primary screen (AID 1114); conditions: small-molecule microarray, higher = more signal;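 also: probe is biotin-labelled aShh protein from a stem cell growth factor screen; measures binding of labelled protein to compounds printed on the slide; score merges feature fluorescence at 667 nm with signal-to-noise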
# [18] = probe aNog binding to arrayed compounds – biochemical, biotinylated probe, 635/667 nm fluorescence, primary screen (AID 1115); conditions: small-molecule microarray, higher = more signal;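 also: probe is biotinylated aNog protein used at 0.15 µg/mL for 1 h at 4 C; z-score combines 667 nm fluorescence of each spot with its signal to noise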
# [19] = target: Torsin-1A-interacting protein 1 (Homo sapiens) (UniProt Q5JTV8); test: compound microarray binding of lysate hLAP1 – cell lysate, small-molecule microarray, COS7 lysate, 635/667 nm fluorescence, primary screen (AID 1116); conditions: 635 nm fluorescence, higher = more signal
# Chain of Torsin-1A-interacting protein 1 (Homo sapiens) (Q5JTV8 whole entry, looked up): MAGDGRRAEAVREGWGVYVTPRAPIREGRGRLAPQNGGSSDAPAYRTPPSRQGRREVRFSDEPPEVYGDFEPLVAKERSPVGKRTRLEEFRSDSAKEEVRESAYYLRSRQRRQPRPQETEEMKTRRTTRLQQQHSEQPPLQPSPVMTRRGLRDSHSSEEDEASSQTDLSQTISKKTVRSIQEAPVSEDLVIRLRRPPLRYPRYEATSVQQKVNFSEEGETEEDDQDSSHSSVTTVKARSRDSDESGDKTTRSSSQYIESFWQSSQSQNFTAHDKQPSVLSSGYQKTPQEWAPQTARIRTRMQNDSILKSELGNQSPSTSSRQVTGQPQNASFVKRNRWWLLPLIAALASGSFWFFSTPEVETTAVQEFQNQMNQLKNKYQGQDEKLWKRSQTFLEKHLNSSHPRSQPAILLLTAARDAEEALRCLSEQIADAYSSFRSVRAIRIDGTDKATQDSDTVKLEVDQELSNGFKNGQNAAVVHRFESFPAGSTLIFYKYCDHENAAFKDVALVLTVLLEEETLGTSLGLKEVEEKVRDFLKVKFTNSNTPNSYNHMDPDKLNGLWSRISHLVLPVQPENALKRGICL
# [20] = target: Alpha-bungarotoxin (Bungarus multicinctus) (UniProt P60615); test: compounds binding labelled alpha-BTX control protein – biochemical, small-molecule microarray, Alexa647 label, 635/667 nm fluorescence, artefact control for SMM control protein annotation, profiling panel (AID 1117); conditions: alpha-BTX-A647 binding fluorescence, higher = more signal
# Chain of Alpha-bungarotoxin (Bungarus multicinctus) (P60615 whole entry, looked up): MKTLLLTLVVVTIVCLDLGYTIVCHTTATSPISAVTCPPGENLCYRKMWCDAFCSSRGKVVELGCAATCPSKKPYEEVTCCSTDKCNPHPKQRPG
SMILES,composite z-score [1],composite z-score [2],composite z-score [3],z-score [4],composite z-score [5],composite z-score [6],composite z-score [7],composite z-score [8],composite z-score [9],composite z-score [10],composite z-score [11],z-score [12],composite z-score [13],composite z-score [14],composite z-score [15],composite z-score [16],composite z-score [17],composite z-score [18],composite z-score [19],composite z-score [20]
COC(=O)[C@@]1(Cc2ccc(F)cc2)[C@@H]2[C@@H](CC(=O)[C@H]2CC(=O)C(=O)N(C)C)CN1C(=O)c1ccccc1,0.532,1.21,1.19,-0.191 (inactive),0.849,1.09,0.251,1.32,-0.598,0.793,1.44,-2.53,-0.211,1.29,0.352,0.24,0.522,1.41,1.08,1.15
O=C1O[C@@H](c2ccccc2)[C@@H](c2ccccc2)N2[C@@H](c3ccc(OCCO)cc3)[C@]3(C(=O)Nc4ccccc43)[C@@H](C(=O)NC[C@H](O)c3ccccc3)[C@H]12,1.17,0.189,0.2,-0.203 (inactive),0.55,0.445,0.566,0.33,0.334,0.632,1.28,-2.1,1.04,0.158,0.0233,-0.0768,-0.2,0.0597,1.3,0.362
CC(CO)N1C(=O)[C@@H]2C3C(=O)OCCC/C=C\[C@H]3OC23C=CCN(c2ccc4ccccc4c2)C(=O)[C@@H]13 (stereo not given in full),0.0726,-0.146,0.128,-0.317 (inactive),-1.01,-0.974,-1.04,-0.718,-1.17,-0.107,-0.711,0.793,-1.22,0.0827,-0.0356,-0.127,-0.273,-0.0675,1.19,0.169
Cc1ccc(S[C@]2(C(=O)NC(C)C)CC(=O)N(Cc3ccccc3Cl)[C@@H]2c2ccc(CO)cc2I)cc1,1,0.0056,1.07,0.0132 (inactive),-1.05,-0.26,-1.51,-0.674,-1.39,0.762,0.472,-2.47,-2.08,0.0453,-0.174,-0.252,-0.283,-0.158,-0.252,1.33
CCCCCC1=C2CNC(CCC)(C(=O)OC)C=C2C(C)C1=O (stereo not given),0.0288,0.719,0.952,2.6 (inactive),0.439,-0.111,-0.576,-0.435,-0.793,1.14,0.514,-0.183,-0.477,1.42,1.27,-0.0125,0.811,1.66,0.997,0.334
COc1ccc([Si](C)(C)[C@H]2[C@H](CCO)O[C@@]3(C(=O)N(Cc4ccc(N5C(=O)COc6ccccc65)cc4)c4ccccc43)[C@@H]2C)cc1,0.0297,-0.0813,0.812,-1.15 (inactive),-0.712,-1.01,-0.95,-0.534,-0.297,-0.515,0.49,-4.92,-1.45,0.471,0.601,-0.147,-0.153,0.201,-0.373,0.11
O=C(NCc1ccccc1)[C@@H]1c2ccccc2C(=O)N(CC23CC4CC(CC(C4)C2)C3)[C@H]1c1ccc(CO)cc1,1.6,-0.654,-0.524,0.152 (inactive),0.971,1.31,0.603,1.43,0.593,0.147,1.36,-1.96,0.567,0.237,-0.831,-0.0957,-0.0337,-0.584,0.575,0.645
COc1ccc(CCNC(=O)[C@@]2(C)c3ccccc3C(=O)N(Cc3cc(F)cc(C(F)(F)F)c3)[C@H]2c2ccc(CO)cc2)cc1,1.59,0.362,0.875,-1.23 (inactive),0.512,-0.596,-0.244,-0.972,-0.434,-0.0094,0.0404,-0.928,-0.454,0.123,-0.183,-0.0944,-0.0849,0.549,-0.152,-0.838
CC(C)(C)C(=O)N[C@@H](c1ccc(Cl)cc1)[C@]1(C)C[C@H]1C1CCCCC1,0.705,0.701,0.933,-0.455 (inactive),0.521,1.28,-0.19,0.233,0.0399,0.998,1.19,-0.409,-0.487,1.27,1.1,0.197,0.838,2.13,1.94,2.02
COC(=O)[C@@]1(Cc2ccc(F)cc2)[C@H]2c3cc(C(=O)N4CCCC4)n(Cc4cc(C)n(C)n4)c3C[C@H]2CN1C(=O)c1ccccc1,0.89,1.01,1.4,-3.14 (inactive),0.533,0.775,-0.144,-0.261,-0.449,1.28,0.95,-1.17,-0.857,2.36,1.38,0.143,0.356,2.16,3.13,0.251
COc1ccc(CCNC(=O)[C@@H]2c3ccccc3C(=O)N(C3Cc4ccccc4C3)[C@H]2c2ccc(CO)cc2)cc1,0.613,-0.124,0.857,0.54 (inactive),0.0846,0.316,-0.19,0.0595,-0.337,0.832,1.35,-1.14,0.0971,0.329,0.732,-0.0738,0.0856,-0.417,1.24,0.134
